From PubChem
CYP2C19 inh: blockers of cytochrome P450 2C19 activity – biochemical, luminescence, ADME assay, primary screen; P33261; CYP2C19 Supersomes, luciferin-H EGE luminescence, 30 min; 96,000 compounds, 21% hits; inhibition, % at 5 µM;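 active means CYP2C19 inhibition above a set limit at 5 µM in the primary screen, cut at about 50% in these data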;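 further: plate controls were negative control wells for no effect and 2.5 mM tranylcypromine positive control for full effect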
CYP2C19 activ: human CYP2C19 activators, primary screen, biochemical, luminescence | Cytochrome P450 2C19 (Homo sapiens), P33261 | recombinant CYP2C19, luciferin-H EGE luminescence; active compounds read high; 0 = fully inhibited enzyme, 1 = untreated enzyme | activation factor at 5 µM | 96,000 tested, under 10 active | AID 1025, 2008;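 active means activation factor of at least 2 at 5 µM in the primary screen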;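 further: 0 = wells with 2.5 mM tranylcypromine and 1 = vehicle-only wells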
D1 mod: D1 CRE-luciferase signal change, two-sided – cell-based, HEK293 D1, dopamine EC30, D1 allosteric modulator project, primary screen. dopamine EC30 potentiation; actives deviate in either direction. B-score at 10 µM. 58,000 compounds, 5.9% hits. AID 641, 2007;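 active means luminescence count or its row- and column-corrected plate score outside the 99.7% band of the plate's sample wells, on either side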
hDAT+cocaine: changed hDAT dopamine uptake under cocaine IC80, either direction, primary screen, cocaine antagonist project, cell-based, LLC-PK1 hDAT, [14C]-dopamine uptake, MLSMR | Sodium-dependent dopamine transporter (Homo sapiens), Q01959 | LLC-PK1 hDAT cells, [14C]-dopamine uptake with cocaine IC80; actives deviate in either direction | B-score at 10 µM | 110,000 compounds, 1.3% hits | AID 449768, 2010;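 active means Z score or B-score, a plate-position-corrected score, falls beyond the plate's 99.7% confidence bounds, in either direction; inactive means both scores lie inside the 99.7% bounds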;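 further: scored against the spread of the other compound wells on the same plate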
CYP2C9 act: human CYP2C9 activators, primary screen, biochemical, luminescence | Cytochrome P450 2C9 (Homo sapiens), P11712 | recombinant CYP2C9, luciferin-H conversion; active compounds read high; factor 1 = untreated enzyme, 0 = blocked | activation factor at 5 µM | 96,000 compounds, 1.4% hits | AID 1024, 2008;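 active means activation factor of 2 or more for CYP2C9 at a 5 µM dose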;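 further: 0 = sulfaphenazole-blocked wells and 1 = vehicle-only wells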
Target sequence (P11712 whole entry, looked up): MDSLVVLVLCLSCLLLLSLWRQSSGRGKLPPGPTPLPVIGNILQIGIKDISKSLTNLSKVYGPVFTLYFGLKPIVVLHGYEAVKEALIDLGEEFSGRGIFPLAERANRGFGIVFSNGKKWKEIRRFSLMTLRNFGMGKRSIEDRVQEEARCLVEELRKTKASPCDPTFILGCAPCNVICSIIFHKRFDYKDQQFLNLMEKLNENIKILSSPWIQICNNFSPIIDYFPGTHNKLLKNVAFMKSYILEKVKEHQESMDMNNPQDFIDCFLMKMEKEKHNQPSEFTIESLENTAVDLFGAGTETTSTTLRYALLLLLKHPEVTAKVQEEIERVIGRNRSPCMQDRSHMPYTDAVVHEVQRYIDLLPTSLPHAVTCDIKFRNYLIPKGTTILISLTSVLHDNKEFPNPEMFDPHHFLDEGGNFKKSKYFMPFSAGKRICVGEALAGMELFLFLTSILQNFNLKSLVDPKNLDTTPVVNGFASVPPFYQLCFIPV
CYP2C9 inh: blockers of cytochrome P450 2C9 activity – biochemical, luminescence, ADME assay, primary screen; P11712; inhibition, % at 5 µM; CYP2C9 Supersomes, luciferin-H conversion; AID 777, 2007; 96,000 compounds, 20% hits;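 active means blocking of liver enzyme CYP2C9 beyond about 50% at 5 µM, limit read from the data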
Starred values were filed as active, the others as inactive; / = no result shown. An excerpt weighted towards active compounds, which were near 28% of everything screened.

SMILES	CYP2C19 inh	CYP2C19 activ	D1 mod	hDAT+cocaine	CYP2C9 act	CYP2C9 inh
COc1ccc(NC2=NCC(=O)N2c2ccccc2F)cc1	6	0.9	/	0.77	1.2	-17
c1ccc(-c2ccc(-c3nc(-c4cccnc4)no3)cc2)cc1	14	0.9	/	-0.63	0.9	6
CC(=O)NC(Cc1ccccc1F)C(=O)NC1CCN(C(=O)c2cnccn2)CC1 (stereo not given)	0	1	0.7	-0.016	1	-1
Cc1cc(C)c2[nH]c(=O)c(CN(CC3CCCO3)S(=O)(=O)c3ccc4c(c3)OCCO4)cc2c1 (stereo not given)	78*	0.2	-0.56	-0.2	0.1	92*
CC(C)COC(=O)Nc1nnc(SCc2ccccc2F)s1	9	0.9	/	0.24	0.9	6
Cc1ccc(S(=O)(=O)N2CCC(=O)N(CCOCc3ccc(Cl)cc3)CC2)cc1	/	/	/	0.25	/	/
c1cc2cn[nH]c2cc1NC1CCCCCC1	99*	0	0.35	1.1	0.4	64*
CC(COc1ccccc1Cc1ccccc1)N1CCCCC1 (stereo not given)	/	/	/	-0.94	/	/
Cc1ccc(C)c(NS(=O)(=O)c2cc(C(=O)NCCC3=CCCCC3)ccc2C)c1	-5	1.1	/	-0.31	0.8	24
Nn1c(SCC(=O)Nc2ccc(F)c(F)c2)nnc1C1CCCCC1	23	0.8	-0.41	-0.23	0.7	30
CCOC(=O)c1cc(C)n(Cc2ccc(OCC)c(OC)c2)c1C	15	0.8	/	1.8	0.4	59*
CCOC(=O)Cc1nnc(NC(=O)COc2ccc(OC)cc2)s1	0	1	/	-1.8	0.4	61*
CN1C(=O)c2c(sc3c2CCCC3)NC1c1ccccc1O (stereo not given)	74*	0.3	-0.51	0.4	0.1	87*
CCCCN1C(=O)NC2NC(=O)NC21 (stereo not given)	/	/	/	-0.44	/	/
Cc1cn(C(=O)c2cccc(Br)c2)c(C)n1	29	0.7	8*	-0.76	0.8	16
O=C(CCn1c(=O)oc2ccccc21)Nc1ccc2c(c1)OCCO2	/	/	-0.43	0.13	/	/
COc1ccc(OC)c(NC(=O)C2CCCN(S(=O)(=O)c3cccc4nsnc34)C2)c1 (stereo not given)	67*	0.3	-0.41	1.7	0.7	34
COC(=O)C12CC3CC(C1)CC(n1cnc(Cl)n1)(C3)C2	/	/	/	0.93	/	/
Cc1ccc(-c2nc(CS(=O)(=O)CC(=O)N3CCCCCC3)c(C)o2)cc1	56*	0.4	/	1.1	0.3	75*
COc1ccc(OC)c(NC(=O)CS(=O)(=O)c2ccccc2)c1	69*	0.3	/	-0.32	4.3*	-325
COc1ccccc1C(c1nnnn1C(C)(C)C)N1CCN(C(=O)c2ccco2)CC1 (stereo not given)	37	0.6	-0.69	1.1	0.6	37
O=C(CSc1nc2ccccc2s1)c1cc2ccccc2o1	12	0.9	/	-0.24	1.3	-26
CC(=O)Nc1nnc(SCc2ccc(F)cc2)s1	47	0.5	/	-0.64	0.8	18
CC(C)(C)n1nnnc1C(c1cccs1)N(Cc1cccnc1)Cc1ccco1 (stereo not given)	86*	0.1	/	0.42	0.2	83*
CCOC(=O)Cc1csc(NC(=O)COc2ccc3ccccc3c2)n1	53*	0.5	/	1.2	0.5	47
SMILES	CYP2C19 inh	CYP2C19 activ	D1 mod	hDAT+cocaine	CYP2C9 act	CYP2C9 inh
O=C(CCCC(=O)N(CC(=O)NC1CCCCC1)Cc1ccc2c(c1)OCO2)Nc1ccccn1	65*	0.4	-0.17	0.74	0.4	64*
CCO[C@@H]1OC(C(=O)NC2CC2)=C[C@H](c2ccc(C(F)(F)F)cc2)[C@H]1CCCO	/	/	/	-1.1	/	/
CCNC(=O)COC(=O)/C=C/c1ccccc1[N+](=O)[O-]	-3	1	/	-0.43	1.3	-33
CCOc1ccccc1NC(=O)c1ccc(NC(=O)c2ccco2)cc1	/	/	/	3.9*	/	/
COC(=O)C(C)(C(=O)OC)c1ccc([N+](=O)[O-])cn1	6	0.9	/	-0.74	1	-5
CCC(C)c1c(O)nc(SCC(=O)c2ccccc2)[nH]c1=O (stereo not given)	13	0.9	1.1	0.034	0.5	54*
